Data from PubChem BioAssay (Tox21).
Values joined by “and” are separate entries in the source; they are usually repeats but may differ in a detail not shown here. Equal entries are not always repeated. Inconclusive results are not listed. A call without a number means that no potency is given here. Where a structure was tested more than once in an assay, its records may differ in their call. Active and inactive are the calls of the source. The call rests on the fitted dose curve; in most records, active means well fitted cell-killing curve with a large enough effect in the repeat runs; inconclusive means weak or mixed curves, or effect the other way; inactive means no such curve, though single readings can be large or run the other way.
Potency means the concentration at half of the fitted maximal effect.

Test: qHTS assay to identify small molecule antagonists of the thyroid receptor (TR) signaling pathway - cell viability counter screen (AID 743064); further: nearly all actives have a fitted effect of over 50% in size
Settings: GH3.TRE-Luc viability, CellTiter-Fluor, 24 h; series mostly up to 70.3 µM
Description: National Center for Advancing Translational Sciences [NCATS]
NIH Chemical Genomics Center [NCGC]
U.S. Environmental Protection Agency [EPA]
National Institutes of Environmental Health Sciences [NIEHS]
National Toxicology Program [NTP]
U.S. Food and Drug Administration [FDA]
Thyroid receptor (TR), a nuclear hormone receptor, plays an important role in development, proliferation, differentiation, metabolism, brain function, and cardiovascular system. […] To profile the Tox21 10K compound library in TR signaling, a cell-based GH3-TRE-Luc assay (GH3.TRE-Luc cell line, developed by the laboratory of Dr. Albertinka J. Murk, Wageningen University) was used to measure the inhibition of TR. GH3 (rat pituitary tumor) cells stably expressing a TR activity sensor consisting of two TR response elements and a luciferase reporter gene. The cytotoxicity of the Tox21 compound library against the GH3.TRE-Luc cell line was tested in parallel by measuring the cell viability using CellTiter-Fluor assay (Promega, Madison, WI) in the same wells.
Tox21 Assay Protocol Summary:
GH3.TRE-Luc cells were dispensed at 1500 cells/4 uL/well into 1536-well white solid bottom plates using a Multidrop Combi dispenser (Thermo Fisher Scientific Inc., Waltham, MA). After the assay plates were incubated at 37 C for 4 hours, 23 nL of library compound or DMSO controls was transferred to the assay plates by a pintool station (Kalypsys, San Diego, CA), followed by addition of 1 ul of T3 (1 nM, final concentration in the wells) to stimulate TR transactivation. The assay plates were incubated at 37 C for 23.5 h, and then 1 uL of CellTiter-Fluor reagent (Promega, Madision, WI) of measuring cytotoxicity was added to each well using a Bioraptr Flying Reagent Dispenser (FRD) workstation (Beckman Coulter, Indianapolis, IN, USA). The plates were incubated at 37C and 5% CO2 for additional 30 min, and fluorescence intensity was measured by a ViewLux plate reader (PerkinElmer, Shelton, CT).
With NS(=O)(=O)O the Potency was “inactive”.
With Cc1ncc([N+](=O)[O-])n1CCO the Potency was “inactive”.
With COc1ccc(C(Cl)=C(c2ccc(OC)cc2)c2ccc(OC)cc2)cc1 the Potency was “inactive”.
In the case of CCCCC(CC)C(=O)O (stereo not given), the Potency is reported as “inactive”.
With CN(C)C(=S)SC(=S)N(C)C the Potency was 2.11 µM (active) and 1.98 µM (active) and 433 nM (active).
With COc1ccc2c(c1)c(CC(=O)O)c(C)n2C(=O)c1ccc(Cl)cc1 the Potency was “inactive”.
For COc1cccc(O)c1O, the Potency was “inactive”.
In the case of NC(CO)(CO)CO, the Potency is reported as “inactive”.
With Nc1ccc(S(N)(=O)=O)cc1 the Potency was “inactive”.
With Cc1ncc([N+](=O)[O-])n1C the Potency was “inactive”.
In the case of O=c1[nH]cnc2c1ncn2[C@H]1CC[C@@H](CO)O1, the Potency is reported as “inactive”.
For CC(O)(P(=O)(O)O)P(=O)(O)O, the Potency was “inactive”.
In the case of Oc1ccccc1, the Potency is reported as “inactive”.
In the case of CCCCCCCCCCCC[N+](C)(C)Cc1ccccc1, the Potency is reported as 5.96 µM (active) and 12 µM (active) and 14.9 µM (active).
With CCN(Cc1c(F)cccc1Cl)c1c([N+](=O)[O-])cc(C(F)(F)F)cc1[N+](=O)[O-] the Potency was “inactive”.
In the case of CN1CCC[C@H]1c1cccnc1, the Potency is reported as “inactive”.
With CC(C)c1c(C(=O)Nc2ccccc2)c(-c2ccccc2)c(-c2ccc(F)cc2)n1CC[C@@H](O)C[C@@H](O)CC(=O)O the Potency was “inactive and 57.1 µM (active)”.
With O=C1NC(=O)C(c2ccccc2)(c2ccccc2)N1 the Potency was “inactive”.
For Cc1cn([C@H]2C=C[C@@H](CO)O2)c(=O)[nH]c1=O, the Potency was “inactive”.
For CCN(CC)C(=O)c1cccc(C)c1, the Potency was “inactive”.
In the case of COc1ccc2cc(S(=O)(=O)N[C@H](CC(=O)N[C@H](Cc3ccc(CN4[C@H](C)CCC[C@@H]4C)cc3)C(=O)N(C)C(C)C)c3ccc4c(c3)OCO4)ccc2c1, the Potency is reported as 2.58 µM (active).
With O=c1[nH]cc(F)c(=O)[nH]1 the Potency was 20.1 µM (active).
In the case of O=C(O)c1ccccc1, the Potency is reported as “inactive”.
With COc1ccc(OC(F)(F)F)cc1CN[C@H]1CCCN[C@H]1c1ccccc1 the Potency was 24.3 µM (active).
In the case of CNNCc1ccc(C(=O)NC(C)C)cc1, the Potency is reported as “inactive”.
With CCOC(N)=O the Potency was “inactive”.
With CN1CCc2cccc3c2[C@H]1Cc1ccc(O)c(O)c1-3 the Potency was 29.8 µM (active) and 49.1 µM (active) and 22.8 µM (active).
For CC1(C)O[C@@H]2C[C@H]3[C@@H]4CCC5=CC(=O)C=C[C@]5(C)[C@@]4(F)[C@@H](O)C[C@]3(C)[C@]2(C(=O)CO)O1, the Potency was “inactive”.
With O=C(O)CC(O)C(=O)O (stereo not given) the Potency was “inactive”.
With CC12CCC(CC1)C(C)(C)O2 the Potency was “inactive”.
In the case of C[C@](N)(Cc1ccc(O)c(O)c1)C(=O)O, the Potency is reported as “inactive”.
For O=S1(=O)OC(c2ccc(O)cc2)(c2ccc(O)cc2)c2ccccc21, the Potency was 27.3 µM (active).
In the case of C=CCc1ccc(O)c(OC)c1, the Potency is reported as “inactive”.
With C/C=C/C=C/C(=O)O the Potency was “inactive”.
In the case of CCCCOC(=O)c1ccc(O)cc1, the Potency is reported as “inactive”.
In the case of O=C1OC2(c3ccccc31)c1cc(Br)c(O)c(Br)c1Oc1c2cc(Br)c(O)c1Br, the Potency is reported as 6.68 µM (active) and 5.53 µM (active) and 7.91 µM (active).
With Nc1c(N=Nc2ccc(-c3ccc(N=Nc4cc(S(=O)(=O)O)c5ccccc5c4N)cc3)cc2)cc(S(=O)(=O)O)c2ccccc12 the Potency was 16.8 µM (active) and 27.3 µM (active).
In the case of OC[C@H]1O[C@H](O[C@]2(CCl)O[C@H](CCl)[C@@H](O)[C@@H]2O)[C@H](O)[C@@H](O)[C@H]1Cl, the Potency is reported as “inactive”.
For CC(C)C(=O)Nc1ccc([N+](=O)[O-])c(C(F)(F)F)c1, the Potency was “inactive”.
For C1CCC(C(CC2CCCCN2)C2CCCCC2)CC1 (stereo not given), the Potency was 4.73 µM (active).
